# The list is not random: actives were taken first. Their share in the collection is about 11%.
# Sm TGR block: inhibitors of Schistosoma mansoni thioredoxin glutathione reductase | Q962Y6 | purified TGR, DTNB reduction, TNB absorbance 405 nm | Potency, µM (series often up to 114 µM), for the others: at the top dose activity change, negative = inhibition, hits mostly inhibitors | 3% of 360,000 active | AID 485364; also: % is scaled to controls: 0 for no effect and ±100 for the full control effect; nearly all actives have a fitted effect of over 60% in size
#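 First, TGR (20 nM dispensed) and NADPH were mixed with compound. Second, a 15 min room-temperature incubation followed. Third, further NADPH and then DTNB were added to start the reaction. Finally, TNB absorbance was monitored kinetically.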
# AMA1-RON2 inh: inhibitors of Plasmodium falciparum AMA1-RON2 interaction. AlphaScreen AMA1-biotinylated RON2 peptide binding. Potency, µM (series often up to 58.2 µM), for the others: at the highest dose activity change, negative = inhibition, actives largely listed as inhibitors. 0.2% of 360,000 active. AID 720542;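 also: 0% = vehicle wells and -100% = peptide control; nearly all actives have a fitted effect of over 45% in size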
#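 AMA1 (3D7) with his tag at 25 nM final met compounds first, then biotinylated RON2 peptide at 25 nM; detection used donor plus acceptor beads, 10 µg/mL apiece, read by AlphaScreen after 30 min at room temperature.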
# Pf growth 48h: inhibits P. falciparum growth in the first generation, 48 h | P. falciparum luciferase growth in erythrocytes, 48 h | Potency, µM (doses to about 28.7 µM), inactives show at the highest dose activity change, negative = inhibition, hits mostly inhibitors | 5.9% of 310,000 active | AID 504832; also: % is scaled to controls: 0 for no effect and ±100 for the full control effect
#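 Luciferase-expressing P. falciparum in infected erythrocytes (2% hematocrit, 0.1% parasitemia final) in RPMI 1640/0.5% Albumax were exposed to compound for 48 hours at 37 C, 5% CO2; growth read as luminescence.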
# Pf growth 96h: P. falciparum growth inhibition at 96 hour, primary screen for plastid delayed-death inhibitors. P. falciparum luciferase reporter growth, 96 h. Potency, µM (doses to about 28.7 µM), for the others: top-dose activity change, negative = inhibition, usual class: inhibitors. 6.9% of 320,000 active; also: % is scaled to controls: 0 for no effect and ±100 for the full control effect
#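 Delayed-death screen, second-generation endpoint: infected erythrocytes, 2% hematocrit, 0.05% parasitemia final; 96 hours at 37 C, 5% CO2; luciferase detection reagent; luminescence decrease equals reduced growth.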
# NS1 function inh: influenza NS1 inhibition. AID 2326. Potency, µM (top dose mostly 46.1 µM), without a hit: top-dose activity, positive = more growth. 0.4% of 270,000 active; calls by dose curve; also: actives are rising curves; nearly all actives have a fitted effect of over 50% in size
#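 Compounds were scored for reversing the slow growth caused by influenza A NS1 in S. cerevisiae, measured by optical density at 600 nm. Assay medium contained 2% galactose at pH 6.0; NS1-free yeast of the same strain were the positive control.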
# * marks the source's active call; other numbers are inactive results; ? = inconclusive; / = not tested or not shown; [ ] = remark or other dose. Unless noted, calls follow the shape of the dose curve; as a rule, active = well fitted curve in the direction sought with a large enough effect; inconclusive = small, poorly fitted or top-dose-only effect, or another doubt; inactive = no such curve, though single readings can be large; an effect the other way counts as inactive or inconclusive. Potency is read from the fitted curve at half-maximal effect.
SMILES,Sm TGR block,AMA1-RON2 inh,Pf growth 48h,Pf growth 96h,NS1 function inh
CN(C)S(=O)(=O)c1cccc(-c2nnc(SCc3ccc4c(c3)OCCO4)o2)c1,7%,-8%,17µM*,?,?
CC(=O)Nc1ccc(N2Cc3ccccc3C2)cc1,13µM*,31%,65%,?,?
Cc1c(Cl)cnc(NC(=O)COC(=O)/C=C/c2ccco2)c1Cl,10µM*,1%,31%,44%,/
O=C(CN1CCCC1c1ccc2c(c1)OCCO2)NC(=O)Nc1ccccc1F (stereo not given),1%,-17%,?,4%,/
CC1=C(C(=O)OCc2ccc3c(c2)OCO3)C(c2ccccc2)NC(=O)N1 (stereo not given),3%[11.4 µM],-1%,/,-18%,-22%
CCOc1cc(C2C3=C(CCCC3=O)N(CC(=O)O)C3=C2C(=O)CCC3)ccc1OC,89µM*,-5%,-5%,20%,8%
CN(C)c1ccc(CNC(=O)C2(C)Cc3c(-c4ccc(N(C)C)cc4)ccnc3O2)cc1 (stereo not given),/,11µM*,/,/,/
CCN(Cc1ccccc1)C(c1cccs1)c1nnnn1C1CCCCC1 (stereo not given),8%,7%,9.3µM*,0%,-39%
S=C(NCCc1ccccc1)NCCc1ccccc1,3%,-4%,58%,8%,-38%
O=C(c1ccc(CS(=O)(=O)c2ccccc2)o1)N1CCN(c2ncccn2)CC1,28µM*,-1%,/,-24%,4%
CC1CCC(NC(=O)C2CCC(CNS(=O)(=O)c3cccc4cccnc34)CC2)CC1 (stereo not given),-14%,-9%,-9%,12µM*,10%
Cc1ccc(C)c(C(C)NC(=S)NC2CCCCC2)c1 (stereo not given),-18%,3%,13µM*,37%,-74%
CCOC(=O)N1CCC(NC(=O)c2ccc3c(c2)N(Cc2ccccc2)C(=O)c2ccccc2S3(=O)=O)CC1,-3%,/,/,/,/
O=C(CSc1oc(-c2ccco2)nc1S(=O)(=O)c1ccccc1)NCC1CCCO1 (stereo not given),16µM*,-7%,-5%,4%,-16%
CCOC(=O)N1CCN(C(=O)CC(=O)Nc2ccc3nc4n(c(=O)c3c2)CCCCC4)CC1,-5%,-1%,5.9µM*,7%,-3%
Cc1ccc2c(Cl)cc(Cl)c(OCC(=O)NCc3ccco3)c2n1,?,/,/,?,9%
O=C(CCSc1ccccc1)Nc1nnc(-c2cccs2)o1,28µM*,123%,20%,32%,-3%
COc1ccccc1C(=O)N1CCN(c2nc3cc(C)c(C)cc3cc2C#N)CC1,2%,9%,?,10µM*,-47%
CC(=O)NCCC(=O)NCc1ccc(F)cc1,-1%,-16%,/,19%,4%
CN(Cc1ccon1)C(=O)CC1C(=O)NCCN1Cc1cccc(F)c1F (stereo not given),?,22%,20%,?,13%
COc1ccc(C(=O)N/C(=C\c2cccc3ccccc23)C(=O)N2CCN(C)CC2)cc1,-16%,-4%,?,?,/
Cc1cc(C(=O)N/N=C/c2ccc(C)s2)n[nH]1,-2%,12%,93%,?,11%
Cc1cccc(/C=N/NC(=O)c2cc(Br)ccc2OCc2ccccc2)n1,20%,25%,?,-5%,-15%
CCOC(C[n+]1c(-c2ccccc2)cc(C)cc1-c1ccccc1)OCC,1%,12%,1.5µM*,1.5µM*,/
Cc1ccc(NC(=O)C2CCN(C(=O)OC(C)(C)C)CC2)cc1S(=O)(=O)N1CCCCC1,-2%,0%,13µM*,?,/
SMILES,Sm TGR block,AMA1-RON2 inh,Pf growth 48h,Pf growth 96h,NS1 function inh
O=C(Nc1ccc(F)cc1)N(CCCN1CCOCC1)Cc1cc2cc3c(cc2[nH]c1=O)OCO3,-2%,-18%,13µM*,-23%,-4%
Cn1nc(C(F)(F)F)c(-c2ccc(Br)cc2)c1NC(=O)CSCC(=O)O,14%,11%,?,?,-1%
N#Cc1cc2c(nc1SCC(=O)Nc1ccc(Cl)cc1)C1CCN2CC1,0%,-4%,13µM*,1%,11%
COc1ccc(N2CCC(CNC(=S)Nc3cc(C)ccc3C)C2)cc1 (stereo not given),-19%,?,?,?,-61%
CC(O)CNc1nc2sc3c(c2c(=O)n1Cc1ccco1)CCCCC3 (stereo not given),-15%,-14%,?,-4%,1%
Cc1ncsc1CCOC(=O)c1ccc(N2CCOCC2)c([N+](=O)[O-])c1,-15%,17%,-25%,-5%,/
O=C1c2ccccc2C(=O)c2c1ccc(O)c2O,/,0%,-4%,16%,/
CCOC(=O)C1(Cc2cccc(OC)c2)CCCN(C(=O)CNC(C)=O)C1 (stereo not given),0%,-6%,1%,-6%,-7%
O=C(NC(=S)Nc1ccccc1N1CCOCC1)c1cccs1,-22%,-4%,9%,-24%,-6%
CC(C)Cn1cnc2c1c(=O)n(CC(=O)O)c(=O)n2Cc1ccccc1,7%,14%,?,?,0%
CC1(C)CC(=O)C2=C(C1)N(CCN1CCOCC1)C1=C(C(=O)CC(C)(C)C1)C2c1cccc(F)c1,-8%,37%,12µM*,0%,-10%
O=[N+]([O-])c1ccc(S(=O)(=O)NCCS(=O)(=O)N2CCN(c3ccccc3)CC2)cc1,1%,-2%,?,6%,6%
COc1cc(NC(=O)c2cc([N+](=O)[O-])ccc2NC(=O)CNC2CCCCC2C)cc(OC)c1 (stereo not given),5%,16%,0.41µM*,36%,6%
COc1cc(-c2cc(C(=O)NCc3ccc(S(N)(=O)=O)cc3)c3ccccc3n2)cc(OC)c1OC,9%,19%,?,?,-11%
COc1cc(/C=C2\SC(=S)N(NS(=O)(=O)c3ccccc3)C2=O)cc(OC)c1OC,-20%,-8%,9.3µM*,4%,4%
Cc1ccc(NC(=O)N2CCC(c3nc4c(nnn4Cc4cccc(Cl)c4)c(=O)[nH]3)CC2)cc1,0%,-9%,13µM*,0.029µM*,18%
COC/C=C/C1=CC2=CC(=O)C(C)(OC(=O)c3cnc4ccccc4n3)C(=O)C2=CN1c1ccccc1 (stereo not given),22µM*,?,?,?,11%
Cc1cccc(N2C(=O)c3ccc(C(=O)Nc4c[nH]c(=O)[nH]c4=O)cc3C2=O)c1,-4%,-3%,-5%,40%,-3%
Cc1cccc(Cc2c(C)nc3nc(SCC(=O)NCc4ccccc4)nn3c2C)c1,2%,/,/,/,/
O=C(CCNC(=O)c1ccc(Cl)cc1)Nc1ncccc1O,?,55%,6%,10%,6%
CC(=O)Nc1ccc(NC(=O)/C=C/c2ccc3c(c2)OCO3)cc1,-19%,14%,20%,68%,1%
CC1(C)CC(=O)C=C(NC2CCCCCCC2)C1,-32%,6%,?,3.7µM*,6%
Cc1ccc(NC(=O)CN(C)C(=O)COC(=O)c2ccc(NC(=O)CC#N)cc2)cc1,/,1%,/,/,/

# Assay outcomes: PubChem BioAssay, National Center for Advancing Translational Sciences (NCATS)
